14 compounds from PubChem BioAssay can be followed below.

Active and inactive are the calls of the source.

For assay [1], the system named is PRMT1 (protein arginine N-methyltransferase 1). Description: PRMT1 binders on small-molecule microarrays, primary screen, biochemical, small-molecule microarray, 635 nm fluorescence (AID 1088).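 Note: binding of Prmt1 protein to compounds spotted on small-molecule microarray slides.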 As to conditions: small-molecule microarray binding, higher = more signal.
Assay [2] in a line: yeast growth modulation, basal conditions, primary screen, YJM789 clinical isolate, OD600, 24 h (AID 1089).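 Note: growth of clinical yeast isolate S. cerevisiae YJM 789 seeded 1000 cells per well; test concentration not given here.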 The settings on record: S. cerevisiae YJM789 growth, higher = more signal, called active from +8 up or from −8 down.
The nature of assay [3]: fission yeast growth modulation, primary screen, strain 972, OD600, 24 h, no modulator (AID 1090).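 Note: basal condition with compound alone and no growth modifier present; test concentration not given here.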 The settings on record: S. pombe 972 growth, higher = more signal, called active from +8 up or from −8 down.
The nature of assay [4]: S. cerevisiae growth modulation with rapamycin, primary screen, strain BY4716, OD600, 96 h (AID 1091). Note: test concentration not given here. As to conditions: higher = more signal, called active from +8 up or from −8 down.
The target in assay [5] is Torsin-1A-interacting protein 2 (Homo sapiens) (UniProt Q8NFQ8). The assay is described as follows: LULL1 binders on small-molecule microarray, primary screen, cell lysate, human LULL1 lysate, 635/667 nm fluorescence (AID 1092).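 Note: probe is lysate of COS7 cells overexpressing human LULL1; score merges per-feature 667 nm fluorescence with signal-to-noise.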 The settings on record: hLULL1 lysate binding, 635 nm fluorescence, higher = more signal.
Torsin-1A-interacting protein 2 (Homo sapiens), sequence (Q8NFQ8 whole entry, looked up): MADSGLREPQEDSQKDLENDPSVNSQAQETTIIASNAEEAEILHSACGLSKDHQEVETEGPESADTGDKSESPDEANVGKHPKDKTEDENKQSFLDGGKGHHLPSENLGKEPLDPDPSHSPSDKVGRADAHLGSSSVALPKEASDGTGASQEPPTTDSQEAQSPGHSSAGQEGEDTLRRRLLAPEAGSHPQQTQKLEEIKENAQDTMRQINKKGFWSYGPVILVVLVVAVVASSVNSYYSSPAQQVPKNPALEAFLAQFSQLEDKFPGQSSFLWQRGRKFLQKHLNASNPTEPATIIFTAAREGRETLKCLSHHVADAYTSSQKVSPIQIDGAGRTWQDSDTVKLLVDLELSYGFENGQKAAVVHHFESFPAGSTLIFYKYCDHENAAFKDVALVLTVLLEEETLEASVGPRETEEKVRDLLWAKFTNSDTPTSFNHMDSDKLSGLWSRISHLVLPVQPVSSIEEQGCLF
A short description of assay [6]: E. coli growth modulation, two-sided OD650, primary screen, E. coli filamentation project, strain DRC41, 24 h (AID 1093).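 Note: MC1000 strain lacking acrAB efflux and sulA so SOS filamentation is blocked; test concentration not given here.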 As to conditions: OD650, 24 h, higher = more signal, called active from +8 up or from −8 down.
A short description of assay [7]: small-molecule microarray binders of probe aLefty2, primary screen, biochemical, biotinylated probe, 635/667 nm fluorescence (AID 1094).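 Note: score merges spot fluorescence near 667 nm with spot signal-to-noise ratio.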 As to conditions: higher = more signal.
The test system of assay [8] is Noggin (protein binding on small-molecule microarray). The assay is described as follows: Noggin binders on small-molecule microarray, primary screen, biochemical, 635/667 nm fluorescence (AID 1095).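 Note: score merges 667 nm feature fluorescence with signal to noise over triplicate slides.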 As to conditions: 635 nm fluorescence, higher = more signal.
Assay [9] addresses Neurogenic locus notch homolog protein 3 (Homo sapiens) (UniProt Q9UM47). Description: NOTCH3 binders on small-molecule microarray, primary screen, biochemical, 635/667 nm fluorescence (AID 1096). The settings on record: NOTCH3 binding, 635 nm fluorescence, higher = more signal.
The nature of assay [10]: small-molecule microarray binders of probe aEGFR, primary screen, biochemical, biotinylated probe, 635/667 nm fluorescence (AID 1097).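 Note: probe is a biotinylated anti-EGFR antibody binding compounds printed on slides; score combines fluorescence near 667 nm and signal to noise of each spot.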 As to conditions: higher = more signal.

Neurogenic locus notch homolog protein 3 (Homo sapiens), sequence (Q9UM47 whole entry, looked up): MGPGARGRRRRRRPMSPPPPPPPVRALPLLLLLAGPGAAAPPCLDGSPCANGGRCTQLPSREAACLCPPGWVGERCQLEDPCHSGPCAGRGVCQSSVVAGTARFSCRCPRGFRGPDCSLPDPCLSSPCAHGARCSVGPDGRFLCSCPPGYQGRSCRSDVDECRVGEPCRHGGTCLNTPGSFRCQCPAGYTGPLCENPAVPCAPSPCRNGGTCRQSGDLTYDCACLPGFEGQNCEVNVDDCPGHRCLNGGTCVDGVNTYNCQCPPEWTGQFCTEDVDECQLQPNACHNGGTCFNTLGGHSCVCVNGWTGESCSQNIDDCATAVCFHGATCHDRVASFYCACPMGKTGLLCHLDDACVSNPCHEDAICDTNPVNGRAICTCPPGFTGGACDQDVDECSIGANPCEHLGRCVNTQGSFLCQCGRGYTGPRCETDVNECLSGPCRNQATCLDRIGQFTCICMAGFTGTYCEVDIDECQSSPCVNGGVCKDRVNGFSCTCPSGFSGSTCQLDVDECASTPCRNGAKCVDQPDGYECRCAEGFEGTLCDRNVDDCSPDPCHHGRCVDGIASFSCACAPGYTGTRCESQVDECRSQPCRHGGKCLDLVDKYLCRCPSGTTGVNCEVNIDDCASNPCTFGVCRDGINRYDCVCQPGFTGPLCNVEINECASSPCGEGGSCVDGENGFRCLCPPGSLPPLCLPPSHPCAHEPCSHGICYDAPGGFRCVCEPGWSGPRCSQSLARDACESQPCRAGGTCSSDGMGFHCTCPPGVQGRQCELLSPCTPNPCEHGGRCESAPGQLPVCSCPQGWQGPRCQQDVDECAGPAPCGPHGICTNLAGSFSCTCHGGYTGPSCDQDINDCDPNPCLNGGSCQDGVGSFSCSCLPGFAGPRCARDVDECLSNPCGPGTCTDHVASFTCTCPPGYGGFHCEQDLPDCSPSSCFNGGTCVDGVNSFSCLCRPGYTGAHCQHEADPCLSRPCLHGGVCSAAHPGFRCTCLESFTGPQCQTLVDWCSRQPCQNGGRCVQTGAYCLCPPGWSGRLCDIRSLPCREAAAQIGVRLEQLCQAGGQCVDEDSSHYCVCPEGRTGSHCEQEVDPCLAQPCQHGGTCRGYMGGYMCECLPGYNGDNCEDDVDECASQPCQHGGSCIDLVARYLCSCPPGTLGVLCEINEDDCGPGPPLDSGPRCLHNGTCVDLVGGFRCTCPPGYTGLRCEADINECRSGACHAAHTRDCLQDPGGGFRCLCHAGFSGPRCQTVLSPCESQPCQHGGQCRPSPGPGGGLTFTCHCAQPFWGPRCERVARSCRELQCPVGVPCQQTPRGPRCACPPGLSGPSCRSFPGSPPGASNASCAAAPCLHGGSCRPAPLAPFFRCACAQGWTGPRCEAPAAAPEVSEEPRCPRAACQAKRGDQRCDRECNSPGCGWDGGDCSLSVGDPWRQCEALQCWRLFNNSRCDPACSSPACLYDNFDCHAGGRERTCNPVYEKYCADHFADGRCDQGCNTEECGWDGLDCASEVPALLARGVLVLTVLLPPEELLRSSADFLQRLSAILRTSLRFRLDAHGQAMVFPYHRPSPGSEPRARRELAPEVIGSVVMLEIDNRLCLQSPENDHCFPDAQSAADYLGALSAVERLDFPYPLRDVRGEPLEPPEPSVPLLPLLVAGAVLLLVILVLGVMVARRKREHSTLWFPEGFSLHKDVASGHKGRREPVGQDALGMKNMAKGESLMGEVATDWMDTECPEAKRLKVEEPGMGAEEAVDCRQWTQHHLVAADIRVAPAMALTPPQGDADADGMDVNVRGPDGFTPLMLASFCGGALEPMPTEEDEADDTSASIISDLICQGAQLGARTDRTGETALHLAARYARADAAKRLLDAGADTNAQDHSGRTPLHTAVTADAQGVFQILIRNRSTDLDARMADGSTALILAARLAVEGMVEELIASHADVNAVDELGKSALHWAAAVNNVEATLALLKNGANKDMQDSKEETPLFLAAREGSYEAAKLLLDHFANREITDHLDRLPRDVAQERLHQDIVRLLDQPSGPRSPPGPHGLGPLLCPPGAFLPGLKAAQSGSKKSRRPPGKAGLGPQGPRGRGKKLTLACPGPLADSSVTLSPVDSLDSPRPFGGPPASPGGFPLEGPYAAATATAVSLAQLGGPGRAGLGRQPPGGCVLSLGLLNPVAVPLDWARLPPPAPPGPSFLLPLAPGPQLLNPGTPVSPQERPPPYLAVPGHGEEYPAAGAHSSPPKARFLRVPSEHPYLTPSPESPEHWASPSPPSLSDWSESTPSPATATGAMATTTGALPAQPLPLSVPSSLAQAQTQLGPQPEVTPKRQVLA

Consider `O=C1O[C@@H](c2ccccc2)[C@@H](c2ccccc2)N2[C@@H](c3ccccc3OCCO)[C@]3(C(=O)Nc4ccc(C#CCCO)cc43)[C@@H](C(=O)NC[C@H](O)c3ccccc3)[C@H]12`, for which the composite z-score was found to be 1.54 in assay [1]; 3.29 in assay [5]; 1.07 in [7]; 1.37 in assay [8]; 0.944 in assay [9]; 0.506 in assay [10]. For the same compound, the z-score in assay [2] was 2.3 (inactive); in assay [3], -1.71 (inactive); in assay [4], 4.29 (inactive); in [6], 0.535 (inactive).
With `[N-]=[N+]=NCc1ccccc1[C@@H]1OC(c2ccc(OCCCO)cc2)=N[C@]1(Cc1ccccc1N=[N+]=[N-])C(=O)NCC(O)CO` (stereo not given in full), the composite z-score in [1] came to 1.18; in assay [5], 3.29; in assay [7], 0.81; in assay [8] it was 0.92; in assay [9], 0.962; in assay [10] it was 0.235. The z-score in [2] was 0.263 (inactive); in assay [3] it was 0.21 (inactive); in assay [4], 0.622 (inactive); in assay [6] it was 0.712 (inactive).
As to `CC(C)C[C@@H]1NC(=O)[C@@]23C(=O)N[C@@H](Cc4ccccc4)C2[C@H](C)[C@@]2(C)O[C@H]2C3/C=C/C/C=C\CNC(=O)CNC1=O` (stereo not given in full), the composite z-score in assay [1] is 0.514; in [5], 2.23; in assay [7], 0.0207; in assay [8], 0.609; in assay [9] it was 0.53; in assay [10], -0.0812. Also, the z-score is -0.135 (inactive) in [2], -1.1 (inactive) in assay [3], -0.159 (inactive) in [4] and -0.52 (inactive) in [6].
For `CC(C)NC(=O)[C@@H]1c2ccccc2C(=O)N(Cc2ccc(OC(F)(F)F)cc2)[C@H]1c1ccc(CO)cc1`, the composite z-score in assay [1] was found to be 1.54; in assay [5], 2.67; in assay [7] it was 0.734; in [8], 0.756; in assay [9], 1.11; in assay [10] it was 0.587. In addition, the z-score in [2] is 0.0263 (inactive); in assay [3], -1.24 (inactive); in [4], -1.51 (inactive); in [6], -1.48 (inactive).
`COC(=O)C[C@H]1O[C@@]2(C[C@@H]1[Si](C)(C)C)C(=O)N(C)c1ccccc12`: the composite z-score in assay [1] is 0.447; in [5], 1.2; in assay [7] it was -0.15; in assay [8], 0.297; in [9] it was 0.764; in assay [10], 0.0747. Moreover, the z-score was -2.53 (inactive) in assay [2], -2.4 (inactive) in assay [3], -1.5 (inactive) in assay [4] and 1.62 (inactive) in assay [6].
For the compound `CC=CC(O)C1C=CC2C(=O)NC(=O)C2N1Nc1ccc(Cl)cc1Cl` (stereo not given), the composite z-score in assay [1] was -0.193; in [5] it was 2.28; in assay [7], 0.0598; in assay [8], -0.376; in assay [9], 0.0204; in assay [10], -0.148. In addition, the z-score in assay [2] is -6.04 (inactive); in assay [3] it was -2 (inactive); in [4], 0.624 (inactive); in assay [6] it was -1.13 (inactive).
Consider `CC(C)=CCCC(C)=CC(O)C1C=CC2C(=O)NC(=O)C2N1Nc1ccc(Cl)cc1Cl` (stereo not given), for which the composite z-score in [1] was 0.258; in assay [5] it was 2.31; in assay [7], 0.17; in assay [8], -0.218; in assay [9] it was 0.845; in [10] it was -0.0904. Besides, the z-score in assay [2] was -0.835 (inactive); in assay [3], -4.51 (inactive); in [4] it was 0.279 (inactive); in [6] it was -2.06 (inactive).
Consider `COC(=O)[C@@]1(Cc2ccccc2)[C@H]2c3cc(C(=O)N(C)C)n(Cc4ccc(S(C)(=O)=O)cc4)c3C[C@H]2CN1C(=O)c1ccccc1`, for which the composite z-score was -0.541 in assay [1]; 3.51 in [5]; 0.384 in assay [7]; -0.415 in assay [8]; 1.11 in assay [9]; 0.211 in assay [10]. Moreover, the z-score is 0.407 (inactive) in assay [2], 0.279 (inactive) in assay [3], 0.654 (inactive) in assay [4] and -1.59 (inactive) in assay [6].
With `COCCOC(=O)N1C(=O)[C@@]2(c3cc(C#CCC(C(=O)OC)C(=O)OC)ccc31)[C@H](C(=O)Nc1nc3ccccc3s1)[C@H]1C(=O)O[C@H](c3ccccc3)[C@H](c3ccccc3)N1[C@@H]2c1ccc(OCCO)cc1`, the composite z-score is 1.54 in [1]; 1.43 in [5]; 0.483 in assay [7]; 1.89 in assay [8]; 1.05 in [9]; 0.232 in assay [10]. Also, the z-score is 1.74 (inactive) in [2], 0.657 (inactive) in assay [3], 2.14 (inactive) in assay [4] and 1.43 (inactive) in assay [6].
For `CCOC(=O)C1=CC[C@@H](c2ccc(OC)cc2)N(S(=O)(=O)c2ccc(C)cc2)[C@H]1c1ccc(C)cc1`, the composite z-score in assay [1] amounted to 0.966; in assay [5], 2.84; in [7], 0.194; in assay [8], 0.191; in assay [9], 1.09; in assay [10], 0.0656. Further, the z-score in [2] was 0.106 (inactive); in [3] it was 0.529 (inactive); in assay [4], 0.53 (inactive); in assay [6] it was -0.747 (inactive).
For the compound `COC(=O)[C@@]1(Cc2ccccc2)[C@H]2c3cc(C(=O)N4CCCC4)n(Cc4ccc(OC)c(OC)c4)c3C[C@H]2CN1C(=O)c1ccccc1`, the composite z-score is 0.632 in assay [1]; 3.5 in [5]; 0.666 in [7]; 0.0245 in assay [8]; 1.14 in [9]; 0.403 in assay [10]. Also, the z-score is 0.49 (inactive) in assay [2], 1.06 (inactive) in assay [3], 1.45 (inactive) in [4] and -0.0046 (inactive) in assay [6].
In the case of `COc1ccc(NN2C(C(O)c3ccc(I)cc3)C=CC3C(=O)N(C4CCCCC4)C(=O)C32)cc1` (stereo not given), the composite z-score in assay [1] is 1.55; in [5], 3.04; in assay [7] it was 0.109; in assay [8], 0.715; in [9], 1.03; in assay [10], 0.257. Also, the z-score in assay [2] was 0.147 (inactive); in [3], 1.26 (inactive); in [4], 0.801 (inactive); in [6], -0.0155 (inactive).
Consider `CCOC(=O)C[C@H]1[C@H](OC(=O)Cc2ccc3c(c2)OCO3)[C@@H](NC(=O)Cc2ccc(OC)cc2)c2cc(OCCCO)ccc2N1C(=O)Cc1ccc(OC)cc1`, for which the composite z-score is 0.433 in assay [1]; 1.3 in assay [5]; -0.0616 in [7]; -0.102 in assay [8]; 0.194 in assay [9]; -0.157 in assay [10]. For the same compound, the z-score is -0.449 (inactive) in [2], 0.531 (inactive) in [3], -0.495 (inactive) in [4] and 0.503 (inactive) in [6].
`CC1=C([C@H](O)CCc2ccccc2)[C@H](CO)n2c(=O)n(-c3ccccc3)c(=O)n2C1`: the composite z-score in [1] was -0.0416; in assay [5], -0.478; in assay [7], -0.355; in assay [8], 0.0865; in assay [9], -0.696; in [10], -0.211. Also, the z-score in assay [2] is -1.02 (inactive); in [3], -1.03 (inactive); in [4], -0.539 (inactive); in assay [6] it was 1.87 (inactive).
